Hits are enriched below; roughly 3.8% of the tested compounds scored in any of these assays.
Gli-Sufu block = Gli-Sufu pathway antagonists, primary screen, luciferase luminescence, Sufu-KO-LIGHT cells, uHTS; 0.74% of 340,000 active; Sufu-KO-LIGHT fibroblasts, Gli luciferase reporter luminescence; AID 588413, 2011; inhibition, % at 5 µM;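 active = inhibition above about 55%, limit read from the data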
697 NFkB inh = inhibitors of PMA/ionomycin-induced NF-kB reporter, 697 cells, primary screen, B-cell NF-kB inhibitor project, cell-based, luminescence, uHTS | 0.33% of 330,000 active | AID 435022, 2010 | inhibition, % at 4 µM | 697 B-cell NF-kB luciferase reporter, 16 h; in the data active = inhibition above about 35%
Shn3 3UTR inh = reduction of Shn3 3'UTR firefly luciferase signal, primary screen, Schnurri-3 inhibitor project, cell-based, Clone20 osteoblasts, set 2; inhibition, % at 12.5 µM; AID 588674, 2011; 0.52% of 360,000 active; Clone20 osteoblast Shn3 3'UTR firefly luciferase, 24 h;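 active = mean inhibition of at least 75% with every replicate also reaching 75%; inconclusive = mean inhibition at least 75% but some replicate below; inactive = mean inhibition below 75%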
Mdm2 MdmX PPI = inhibitors of human Mdm2-MdmX association, primary screen, cell-based, luminescence, split luciferase, SaOS-2, uHTS; Protein Mdm4 (Homo sapiens) + E3 ubiquitin-protein ligase Mdm2 (Homo sapiens), …; SaOS-2 split-luciferase Mdm2/MdmX complementation; inhibition, % at 8 µM; 3% of 330,000 active; AID 485346, 2010;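 active = inhibition of at least 50% at 8 µM in the primary screen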
Target sequence (O15151 whole entry, looked up): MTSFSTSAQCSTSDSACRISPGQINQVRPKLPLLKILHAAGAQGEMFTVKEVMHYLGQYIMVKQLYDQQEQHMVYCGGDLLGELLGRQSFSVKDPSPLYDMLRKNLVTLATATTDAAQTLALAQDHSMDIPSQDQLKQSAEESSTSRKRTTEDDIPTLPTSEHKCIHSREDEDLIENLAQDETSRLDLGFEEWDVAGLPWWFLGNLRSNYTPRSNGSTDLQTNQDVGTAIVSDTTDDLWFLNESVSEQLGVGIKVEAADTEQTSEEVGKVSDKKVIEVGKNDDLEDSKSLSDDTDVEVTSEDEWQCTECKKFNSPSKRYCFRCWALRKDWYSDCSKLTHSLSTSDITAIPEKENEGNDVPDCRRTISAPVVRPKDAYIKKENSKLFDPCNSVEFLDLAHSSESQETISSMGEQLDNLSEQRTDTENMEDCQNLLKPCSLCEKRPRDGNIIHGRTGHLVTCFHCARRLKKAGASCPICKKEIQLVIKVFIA
Target sequence (Q00987 whole entry, looked up): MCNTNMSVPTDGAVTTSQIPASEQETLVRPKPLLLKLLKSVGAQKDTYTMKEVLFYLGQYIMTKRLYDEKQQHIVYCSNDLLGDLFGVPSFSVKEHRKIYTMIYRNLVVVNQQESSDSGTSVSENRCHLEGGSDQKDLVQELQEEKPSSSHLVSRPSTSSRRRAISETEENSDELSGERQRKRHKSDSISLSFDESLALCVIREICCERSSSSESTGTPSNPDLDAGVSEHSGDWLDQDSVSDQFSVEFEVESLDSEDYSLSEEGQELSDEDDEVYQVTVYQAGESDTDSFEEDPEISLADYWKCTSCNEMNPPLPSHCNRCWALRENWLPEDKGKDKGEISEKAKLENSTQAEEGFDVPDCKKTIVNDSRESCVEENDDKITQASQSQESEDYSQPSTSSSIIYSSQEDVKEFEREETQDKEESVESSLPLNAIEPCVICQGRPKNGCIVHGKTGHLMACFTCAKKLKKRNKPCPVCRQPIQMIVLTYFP
Jurkat NFkB inh = inhibitors of induced NF-kB luciferase reporter, primary screen, TCR NF-kB activation inhibitor project, cell-based, luminescence, uHTS | Jurkat, PMA/ionomycin-induced NF-kB luciferase reporter | inhibition, % at 4 µM | AID 435003, 2010 | 0.53% of 330,000 active; in the data active = inhibition above about 50%
Mdm2-MdmX conf = Mdm2-MdmX complex disruptors, retested hits, confirmation, luminescence, single concentration; AID 489028, 2010; shares compounds with Mdm2 MdmX PPI; 55% of 10,000 active; Mdm2-MdmX binding, luminescent assay; inhibition, % at 8 µM; in the data active = inhibition above about 40%
Full FLuc ctr = full-length luciferase signal inhibition, confirmation, counter-screen for Mdm2/MdmX interaction inhibitor project, cell-based, single concentration, SaOS-2; shares compounds with Mdm2 MdmX PPI; SaOS-2 full-length luciferase counterscreen, luminescence; inhibition, % at 8 µM; 77% of 6,200 active; AID 504607, 2011;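 active = mean inhibition at 8 µM reaching about 37%, which flags the compound as non-specific, limit read from the data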;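 note: p53-null SaOS-2 cells with luciferase driven by a doxycycline-inducible promoter; compound on cells about two nights before reading with doxycycline added after day one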
Large screens that a line does not name were inactive (follow-up assays come after a bar, where shown).

C#CCN1C=C(C(=O)OCC)C(C)NS1(=O)=O (centres undefined)	none (no result: Jurkat NFkB inh)
CCc1ccc(NC(=O)c2noc3c2CCC3)cc1	none
O=C(Nc1nc2c(s1)CCCC2)c1ccc(N2C(=O)CCC2=O)cc1	none
O=C(NCc1ccccc1CN1CCCC1)C1CCN(C(=O)c2ccc(Cl)cc2)CC1	none (no result: Gli-Sufu block, 697 NFkB inh, Mdm2 MdmX PPI, Jurkat NFkB inh)
C=C[C@H](CC(C)C)N(Cc1ccccc1)S(=O)(=O)N(Cc1ccc(OC)cc1)[C@H](C=C)CC(C)C	Mdm2 MdmX PPI 58 | Mdm2-MdmX conf inactive
CNC(=O)c1c(O)c2cccc3c2n(c1=O)CCC3	Mdm2 MdmX PPI 75 | Mdm2-MdmX conf 84 | Full FLuc ctr 47
CCC(=O)c1ccc(OCc2cn(CC(=O)c3ccc(O)cc3)nn2)cc1	none (no result: 697 NFkB inh, Mdm2 MdmX PPI, Jurkat NFkB inh)
O=C(COC(=O)c1ccccc1O)NC12CC3CC(CC(C3)C1)C2	none
Cc1cc(N2O[C@]34C=C[C@]25C[C@@H](O)CC[C@]5(C)C3CC[C@]2(C)[C@@H]([C@H](C)/C=C/[C@H](C)C(C)C)CC[C@H]24)no1 (some centres undefined)	Mdm2 MdmX PPI 90.7 (no result: Jurkat NFkB inh) | Mdm2-MdmX conf inactive
Brc1ccc2nc(N3CCN(c4ccccc4)CC3)sc2c1	none
COC(=O)c1ccc(C(=O)NC(=S)Nc2ccc3nc(SC)sc3c2)cc1	Mdm2 MdmX PPI 81 | Mdm2-MdmX conf inactive
O=C(NN=Cc1ccc(O)cc1O)c1ccccc1NS(=O)(=O)c1cccs1	Mdm2 MdmX PPI 55 | Mdm2-MdmX conf inactive | Full FLuc ctr 47
O=C(NC(=S)Nc1nc(-c2cccc([N+](=O)[O-])c2)cs1)c1cc(Cl)ccc1Cl	Mdm2 MdmX PPI 52 (no result: Gli-Sufu block) | Mdm2-MdmX conf inactive
Cc1cccc(NC(=O)CSc2nnc3ccc(-c4cccnc4)nn23)c1	none (no result: Gli-Sufu block, 697 NFkB inh, Mdm2 MdmX PPI, Jurkat NFkB inh)
CCOC(=O)C1CCN(C(=O)COC(=O)c2ccc([N+](=O)[O-])o2)CC1	none
Cc1ccc(NC(=O)CN(C)C(=O)c2cc(S(=O)(=O)N(C)C)ccc2N2CCCC2)cc1	none
CC1CCN(Cc2c(C(=O)N/N=C/c3cc(Cl)ccc3O)nnn2-c2nonc2N)CC1	Gli-Sufu block 80, Shn3 3UTR inh 90, Mdm2 MdmX PPI 79 | Mdm2-MdmX conf 84 | Full FLuc ctr inactive
O=C(Nc1cccc(NC(=O)c2ccccc2Cl)c1)c1ccc([N+](=O)[O-])o1	Mdm2 MdmX PPI 61 | Mdm2-MdmX conf 58 | Full FLuc ctr 42
COc1cc(/C=C(\C#N)c2nc3ccccc3[nH]2)ccc1OC(=O)c1ccco1	none
Cn1c(=O)c(Nc2ccc(Cl)cc2)c2c3c(cccc31)C(=O)c1ccccc1-2	Mdm2 MdmX PPI 50.7 (no result: Shn3 3UTR inh) | Mdm2-MdmX conf inactive
CCOC1=C2[C@@H](CN(S(=O)(=O)c3ccc(C)cc3)[C@H]2c2ccc(Cl)cc2)[C@H]2C(=O)N(c3ccccc3)C(=O)[C@H]2C1	none (no result: Gli-Sufu block, 697 NFkB inh, Mdm2 MdmX PPI, Jurkat NFkB inh)
CC(=O)N1N=C(c2cccc(Cl)c2)OC1c1cccc([N+](=O)[O-])c1 (centres undefined)	Mdm2 MdmX PPI 65 | Mdm2-MdmX conf inactive
CCn1ncc(C2=NOC(C(=O)Nc3ccc(C)cc3)C2)c1C (centres undefined)	none
COc1cccc(CN2CCNC(=O)C2CC(=O)NCCCN2CCCC2=O)c1 (centres undefined)	none
CCn1nc(C)c(CN2CCC(C(=O)Nc3cccc(-c4cccc(Cl)c4)c3)CC2)c1C	Mdm2 MdmX PPI 80.4 | Mdm2-MdmX conf 40.4 | Full FLuc ctr 62.0
CN1CCc2c(sc(NC(=O)c3ccc(S(=O)(=O)N4CCc5ccccc54)cc3)c2C(N)=O)C1	Mdm2 MdmX PPI 96 (no result: Gli-Sufu block, Shn3 3UTR inh) | Mdm2-MdmX conf 83 | Full FLuc ctr inactive
Oc1ccc(COCc2ccccc2)c2cccnc12	Mdm2 MdmX PPI 80 | Mdm2-MdmX conf 54 | Full FLuc ctr inactive
COc1ccc(/C=N/N2C(=O)CSC2=S)cc1	none
N#Cc1ccccc1S(=O)(=O)c1ccccc1C(=O)Nc1ccccc1	none
COc1cc(/C=N/N=C(N)N)ccc1OCc1ccccc1Cl	Mdm2 MdmX PPI 100 | Mdm2-MdmX conf inactive | Full FLuc ctr 74
O=C1CCCCc2sc(Br)c([N+](=O)[O-])c2N1	Mdm2 MdmX PPI 63.6 | Mdm2-MdmX conf inactive | Full FLuc ctr 56.5
Cc1nn(-c2ccccc2)c(C)c1/C=N/NC(=O)CSc1nc2ccccc2c(=O)n1-c1ccc(Br)cc1	Mdm2 MdmX PPI 74 | Mdm2-MdmX conf 65 | Full FLuc ctr 74
COc1cc(NC(=O)c2ccc(C)cc2)ccc1NC(=O)c1cc2ccccc2o1	Mdm2 MdmX PPI 57 | Mdm2-MdmX conf inactive | Full FLuc ctr 90
COc1ccccc1Cc1c(-c2ccc(C#N)cc2)nc2c3ccccc3ccn12	none (no result: Gli-Sufu block, 697 NFkB inh, Mdm2 MdmX PPI, Jurkat NFkB inh)
CN1CCN(c2ncnc3c2ncn3[C@H]2CN(Cc3ccc(-c4ccccc4)cc3)C[C@@H](CO)O2)CC1	none (no result: Gli-Sufu block, 697 NFkB inh, Mdm2 MdmX PPI, Jurkat NFkB inh)
COc1cc2nc(=S)n3[nH]c(COc4ccccc4C)nc3c2cc1OC	none
O=C1NC[C@H](c2ccccc2)N(CCc2cccc(F)c2)C1=O	none
CC(=O)c1ccc(Nc2cc(C)nc3ccc(C)cc23)cc1	Mdm2 MdmX PPI 51 | Mdm2-MdmX conf inactive | Full FLuc ctr 90
Cn1c(CN2CCCC2)nc2cc(NC(=O)COc3ccc([N+](=O)[O-])cc3)ccc21	none
COc1ccc(C)cc1NC(=O)c1ccccc1NS(=O)(=O)c1ccc(Cl)s1	Mdm2 MdmX PPI 89.1 | Mdm2-MdmX conf 79.0 | Full FLuc ctr inactive
Cc1onc(-c2ccccc2)c1C(=O)Nc1ccccc1N1CCOCC1	none
O=C1NC(=S)N/C1=C/c1ccc2c(c1)OCO2	Mdm2 MdmX PPI 80 | Mdm2-MdmX conf 50 | Full FLuc ctr 91
Cc1nc2ccc(Br)cn2c1C(=O)N/N=C\c1ccc(C(C)C)cc1	Mdm2 MdmX PPI 57 | Mdm2-MdmX conf 48 | Full FLuc ctr 64
CC(C)(C)NC(=O)C(=O)NNC(=O)c1ccccc1	none
CCn1c2ccccc2c2cc(NC(=O)CSc3nnc(-c4cccc(Cl)c4)o3)ccc21	Mdm2 MdmX PPI 52.4 | Mdm2-MdmX conf inactive
CNC(=O)c1c(NC(=O)c2ccc(S(=O)(=O)N3CCCc4ccccc43)cc2)sc2c1CCN(C)C2	none
NC(=O)c1ccsc1NC(=O)c1ccc([N+](=O)[O-])o1	Mdm2 MdmX PPI 57 | Mdm2-MdmX conf inactive
